Measurements: ChEMBL document CHEMBL3988442, “University of Dundee, Small-Polar-MMV Screening Library” (2021)
The whole screen tested about 69,000 compounds, of which about 420 (0.61%) showed an effect of 50% or more. The sample holds strong results, similar compounds and a random draw of the others, so the mix is not that of the screen.

target: T1, Histidine--tRNA ligase (Leishmania infantum) (UniProt A4I591); assay: Leishmania infantum Histidine tRNA synthetase (LdHisRS); type: functional; design: scale not given: in the data most compounds retested in dose-response had high values; details: 30 µM
T1 sequence (whole entry): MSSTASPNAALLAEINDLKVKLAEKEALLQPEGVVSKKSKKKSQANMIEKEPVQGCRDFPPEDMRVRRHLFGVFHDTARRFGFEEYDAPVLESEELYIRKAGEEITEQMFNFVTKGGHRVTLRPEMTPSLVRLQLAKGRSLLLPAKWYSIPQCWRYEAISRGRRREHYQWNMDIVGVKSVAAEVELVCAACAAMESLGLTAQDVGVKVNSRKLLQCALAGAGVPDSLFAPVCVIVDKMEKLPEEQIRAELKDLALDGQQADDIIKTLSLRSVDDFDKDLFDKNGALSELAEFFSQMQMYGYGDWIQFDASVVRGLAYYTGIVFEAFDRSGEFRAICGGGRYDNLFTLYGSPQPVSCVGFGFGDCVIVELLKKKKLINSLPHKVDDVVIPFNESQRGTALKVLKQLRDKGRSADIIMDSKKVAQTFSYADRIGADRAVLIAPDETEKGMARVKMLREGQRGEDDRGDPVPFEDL

Row | SMILES | Percent Effect [%]
1 | CCCN(C(=O)COC)c1nc2c(s1)CCc1c-2cnn1C | 80
2 | Cc1nccn1-c1cccc(C2CCCN(C(=O)c3cc[nH]n3)C2)n1 (stereo unspecified) | 17.1
3 | CNc1cc(C)nc(-c2cc(NC)nc3[nH]ccc23)n1 | -2.04
4 | CNC(=O)[C@@]12CCO[C@@H]1CCN(S(=O)(=O)c1ccccc1)C2 | 15
5 | Cc1cc(N2CCC(O)CC2)nc(C2CCCN2C)n1 (stereo unspecified) | 54.9
6 | CNC(=O)[C@H]1CC[C@@H]2[C@@H](CCN2c2ncccn2)O1 | 14
7 | COc1ncc(NS(=O)(=O)c2ccc(F)cc2F)cn1 | 12.8
8 | O=C(NC1CCCC1)N1C[C@H]2CN(c3ccncc3)C[C@@]2(C(=O)O)C1 | -1.96
9 | Cc1ccc(CN2CC[C@@H]3O[C@@H](C(=O)N4CCN(C)CC4)C[C@@H]32)cc1 | 9.62
10 | CN(C)CCNC(=O)C1Cc2nc(-c3ccsc3)sc2N1CC1CC1 (stereo unspecified) | 22.2
11 | COCCn1cc(NC(=O)NC(C)CCc2ccccc2)ccc1=O (stereo unspecified) | 98.3
12 | CO[C@@H]1CN(S(=O)(=O)c2cn(C)cn2)[C@@H]2CCCO[C@@H]21 | 17.2
13 | Cc1ccc(NS(=O)(=O)c2cnn(-c3ccccc3)c2)c(C(=O)O)c1 | 69.6
14 | CCCn1nccc1C(=O)N1CCN(C(=O)C2CC2)[C@@H]2CS(=O)(=O)C[C@@H]21 | 0
15 | c1cncc(NCCNC2CCSCC2)c1 | 8.57
16 | c1ccc(-n2cc(CNCC3CCCN3c3cccnn3)cn2)cc1 (stereo unspecified) | 21.9
17 | NC(=O)CN1CCN(CC2CC2)c2ccccc21 | 56.2
18 | COCc1nc(CN2CCOC(CNc3cccnn3)C2)cs1 (stereo unspecified) | 35.1
19 | NC(=O)c1cnc2n1CCN(C(=O)c1cccc(Cn3cccn3)c1)C2 | 12.6

Row | SMILES | Percent Effect [%]
20 | c1csc(N2[C@H](Cn3cncn3)C[C@@H]3CNCC[C@@H]32)n1 | -6.84
21 | CN(C(=O)c1ccccn1)c1nnc(C2CCOC2)s1 (stereo unspecified) | 5.59
22 | COc1ccc(-n2cc(CCO)cn2)cc1C | 69.6
23 | CN(Cc1cccnc1)c1nccc(N2CCN[C@H]3CS(=O)(=O)C[C@H]32)n1 | 12.9
24 | CC(C)n1nc2c(cc1=O)CN(Cc1nnc(C3CC3)o1)CC2 | 24.5
25 | CC(=O)N1CCO[C@@H]2CN(Cc3ccccc3Cl)C[C@@H]2C1 | 11.7
26 | CCOc1cccc(C2CC(=O)NCc3nc(N4CCCC4)sc32)c1 (stereo unspecified) | 24.7
27 | CC(=O)N1[C@H](Cn2cncn2)C[C@@H]2CN(C(=O)c3ccoc3)CC[C@@H]21 | 13.5
28 | CN(C)C(=O)[C@H]1C[C@@H]2CCN(C3CCOCC3)C[C@@H]2O1 | 11.1
29 | O=C(NCC1CC1)[C@@H]1CCO[C@@H]2CCN(CCc3ccccc3)C[C@H]21 | 13.7
30 | O=C(c1cccnc1)N1CCN2C[C@H](OCc3ccccc3)C[C@H]2C1 | 2
31 | O=C(Cn1ccnc1)N1C[C@@H]2CC[C@H](Oc3cccc(F)c3)[C@@H]2C1 | 7.29
32 | Cc1ocnc1C(=O)N1CCN(C(=O)CC(C)C)[C@@H]2CS(=O)(=O)C[C@@H]21 | 6.67
33 | CN1C(=O)[C@H]2CC[C@@H]1CN(C(=O)Nc1cccc3ccccc13)C2 | 68.6
34 | C[C@@H]1C[C@H]2CN(C(=O)c3ccncn3)C[C@H]2O1 | -2.56
35 | O=C(c1cncc(N2CCCC3(CCNCC3)CC2)n1)N1CCCCC1 | 31.7
36 | Cn1cc(CN2CC[C@H]3O[C@H](C(=O)NCc4ccco4)CC[C@H]32)cn1 | 9.43
37 | O=C([C@@H]1COC[C@H]2CN(c3ccncn3)C[C@H]21)N1CCCC1 | 19.3
38 | CCCn1nc2c(cc1=O)CN(CC(=O)Nc1ccncc1)CC2 | 25

Row | SMILES | Percent Effect [%]
39 | CN1C(=O)[C@H]2CC[C@@H]1CN(C(=O)c1nnc3n1CCCCC3)C2 | 17.8
40 | COc1cnc(N2CCN(C)CC2)nc1-c1ccnn1C | 13.7
41 | CN1C[C@H](c2ccccc2)[C@H]2CN(C(=O)Cc3ccc(O)cc3)CC[C@H]21 | 5.59
42 | FC(F)(F)c1ccc(-c2cc(NC3CCNCC3)nc3[nH]ccc23)nc1 | 63.9
43 | Cn1cc(NC(=O)N2CCCC2c2cccnc2)ccc1=O (stereo unspecified) | 100
44 | COc1nccnc1-c1cc(NC2CCCC2)nc2[nH]ccc12 | 6.38
45 | COc1ncc(-c2cc(-c3ccn(C)c3)nc(N)c2C#N)cn1 | 35.4
46 | COCCNC(=O)[C@H]1C[C@@H]2CCN(c3nncs3)C[C@H]2O1 | 5.77
47 | CC(C)(C)c1cc(NC(=O)CN2CCn3c(nnc3C3CC3)C2)on1 | 1.79
48 | COC[C@@]12CCO[C@@H]1CCN(C(=O)Cc1cccc(F)c1)C2 | 19.4
49 | O=C(Cc1cnc(-c2c(Cl)cccc2Cl)s1)N1CCOCC1 | 64.8
50 | CCOc1ccc2nc(CN3CCC(CN)C3)ccc2c1 (stereo unspecified) | 52.2
51 | Cn1cc(C(=O)N[C@@H]2CN(Cc3cccnc3)[C@@H]3CCCO[C@@H]32)cn1 | 22.9
52 | CC(C)N(C(=O)Cn1c(-c2ccco2)cc2cccnc21)C(C)C | 20.1
53 | c1cc(-c2ccc3c(c2)CCC32CCN(c3nncs3)CC2)co1 | 75.8
54 | Cc1nc(CN2CCc3nc(NC(C)C)nc(C)c3C2)cs1 | 47.9
55 | CCOc1c(CNCCCn2ccnc2)cc(Cl)cc1OC | 10
56 | O=C(NCC1CC1)[C@@H]1CCO[C@@H]2CCN(Cc3ccsc3)C[C@H]21 | 20
